Tb PGK inh = qHTS Assay to Find Inhibitors of Phosphoglycerate Kinase; PGK/GAPDH coupled, Kinase-Glo luminescence, 60 min; Potency, µM (doses to about 57.5 µM), for the others: at the top dose activity change, negative = inhibition, usual class: inhibitors; 380,000 tested, 0.043% active; AID 602233, 2012; Phosphoglycerate kinase, glycosomal (Trypanosoma brucei brucei), P07378; further: nearly all actives have a fitted effect of over 60% in size
Target sequence (P07378 whole entry, looked up): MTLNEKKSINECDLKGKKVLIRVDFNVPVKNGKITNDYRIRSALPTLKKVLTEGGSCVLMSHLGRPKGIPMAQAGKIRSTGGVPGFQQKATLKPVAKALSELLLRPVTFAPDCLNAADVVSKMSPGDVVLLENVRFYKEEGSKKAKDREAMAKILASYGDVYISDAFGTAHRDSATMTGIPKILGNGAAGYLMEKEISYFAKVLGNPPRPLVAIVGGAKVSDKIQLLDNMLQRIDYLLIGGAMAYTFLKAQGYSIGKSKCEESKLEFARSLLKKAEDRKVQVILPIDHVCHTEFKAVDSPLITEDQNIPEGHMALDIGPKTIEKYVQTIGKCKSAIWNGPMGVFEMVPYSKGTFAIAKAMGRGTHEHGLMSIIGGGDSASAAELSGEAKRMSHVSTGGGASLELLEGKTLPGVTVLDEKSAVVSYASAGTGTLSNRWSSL
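Luminescent ATP detection (Kinase-Glo Plus) follows a 60-minute room-temperature incubation, with wells lacking PGK as controls. Buffer: 100 mM TEA (pH 7.6), 5 mM MgCl2, 0.01% Tween-20. Coupling enzyme GAPDH (100 nM final) supplies unstable 1,3-BPG in-well.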
RECQ1 inh = qHTS Assay for Inhibitors of RecQ-Like Dna Helicase 1 (RECQ1); ATP-dependent DNA helicase Q1 (Homo sapiens), P46063; RECQ1 DNA unwinding, red fluorescence kinetic read; Potency, µM (highest dose often 57.3 µM), without a hit: at the highest dose activity, negative = inhibition, actives largely listed as inhibitors; 240,000 tested, 0.54% active; AID 2549, 2010;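 further: plate controls were vehicle for no effect and no enzyme for full effect; nearly all actives have a fitted effect of over 30% in size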
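50 nM RECQ1T1 preincubated 15 min with compound in Tris pH 8.0 buffer with MgCl2, DTT, Tween-20 and 2.5 ug/ml poly(dI-dC); started with 200 nM TAMRA/BHQ-2 forked duplex and 2 mM ATP. Unwinding read as fluorescence (525/598 nm), two reads 2 h apart.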
APE1 inh = qHTS Assay for Inhibitors of the Human Apurinic/apyrimidinic Endonuclease 1 (APE1); recombinant APE1, TAMRA/BHQ-2 abasic DNA cleavage fluorescence; Potency, µM (series often up to 65.8 µM), for the others: top-dose activity change, negative = inhibition, hits mostly inhibitors; 350,000 tested, 0.35% active; DNA repair nuclease/redox regulator APEX1 (Homo sapiens), P27695;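 further: plate controls were vehicle for no effect and reference inhibitor for full effect; nearly all actives have a fitted effect of over 55% in size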
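Quantitative HTS: incision of a TAMRA/BHQ-2 double-stranded substrate bearing a tetrahydrofuran abasic site by 0.75 nM APE1 raises fluorescence. Substrate 50 nM final, added after 15 min compound preincubation at room temperature; progress as third-minus-first kinetic read difference.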
GLS inhibitor = qHTS for Inhibitors of Glutaminase (GLS); Glutaminase kidney isoform, mitochondrial (Homo sapiens), O94925; 410,000 tested, 0.21% active; AID 624170, 2012; Potency, µM (top dose mostly 45.5 µM), without a hit: at the top dose activity change, negative = inhibition, most hits filed as inhibitors; GLS enzymatic activity, qHTS titration
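Glutamate formation by hKGA was monitored fluorometrically using coupled glutamate oxidase, HRP and Amplex Red. Substrate was added as 1 mM L-glutamine solution; incubation was 30 min at RT after an initial read.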
TDP1 inh = qHTS Assay for Inhibitors of Tyrosyl-DNA Phosphodiesterase (TDP1); 350,000 tested, 0.28% active; AID 485290, 2010; Potency, µM (titrated, usually from 130 µM), without a hit: at the highest dose activity change, negative = inhibition, actives largely listed as inhibitors; recombinant TDP1, AlphaScreen DNA substrate cleavage; further: nearly all actives have a fitted effect of over 40% in size
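E. coli-derived human Tdp1, 1 nM final. Cpd preinc 15 min RT; substrate 15 nM final, 5 min RT; AS bead mix 10 ug/ml final, 10 min RT. Signal loss = tyrosine-FITC cleavage. No-enzyme wells = max signal.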
BLM helicase inh = qHTS Assay for Inhibitors of Bloom's syndrome helicase (BLM); Potency, µM (doses to about 56.1 µM), for the others: at the top dose activity change, negative = inhibition, actives largely listed as inhibitors; recombinant BLM DNA unwinding, fluorescence dequenching; RecQ-like DNA helicase BLM (Homo sapiens), P54132; 350,000 tested, 0.2% active; AID 2528, 2010;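 further: plate controls were vehicle for no effect and no enzyme for full effect; nearly all actives have a fitted effect of over 35% in size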
The depositor's hits bear a star; i = inactive; u = inconclusive; x = no result shown; [ ] = another dose, or the depositor's remark. Rows were chosen to be rich in hits. Some 0.85% of all compounds tested hit in one or more screens of this group. The call rests on the fitted dose curve; in most records, active means well fitted curve in the direction sought with a large enough effect; inconclusive means small, poorly fitted or top-dose-only effect, or another doubt; inactive means no such curve, though single readings can be large; an effect the other way counts as inactive or inconclusive. Unless noted, on the % scale 0 is the no-effect control and ±100 the full control effect; potency means the concentration at half of the fitted maximal effect.

SMILES	Tb PGK inh	RECQ1 inh	APE1 inh	GLS inhibitor	TDP1 inh	BLM helicase inh
CCOC(=O)C1CCN(c2nc(N)c3c(N)nc(SCC(=O)O)cc3c2C#N)CC1	u	u	u	u	28µM*	25µM*
Cc1ccc(-c2nn(C)c(=O)c3ccccc23)cc1S(=O)(=O)NCCN1CCOCC1	-12%	-5%	1%	-1%	8%	2%
COC1[C@@H](O[C@@H]2O[C@H](C)[C@@H](O[C@H]3C[C@@](C)(O)[C@H](OC(=O)CC(C)C)[C@H](C)O3)[C@H](N(C)C)[C@H]2O)[C@@H](CC=O)C[C@@H](C)[C@@H](O)/C=C/C=C/C[C@@H](C)OC(=O)C[C@H]1OC(C)=O (some centres not stated)	x	x	-2%[21 µM]	x	x	x
O=C(O)CC/C(=C\c1ccc(Cl)c([N+](=O)[O-])c1)c1nc2ccccc2s1	-13%	-2%	4%	-1%	-3%	-8%
O=C1c2c(O)cc(O)cc2O[C@H](c2ccc(O)c(O)c2)C1O (some centres not stated)	x	14µM*	u	x	4%	-5%
Cn1cccc1CNC(=O)Nc1ccccc1	i	-1%	-9%	3%	6%	-3%
O=C(O)CSc1cc(NS(=O)(=O)c2cccc([N+](=O)[O-])c2)c2ccccc2c1O	-18%	-15%	-5%	u	10%	18µM*
CC(C)=CC[C@@H](O)C1=CC(=O)c2c(O)ccc(O)c2C1=O	x	10µM*	7.1µM*	x	21%	x
O=C(CSCCSCC(=O)c1ccco1)c1ccco1	x	35µM*	u	x	u	-13%
O=C1OC(c2ccc3c(c2)OCO3)=N/C1=C\c1ccc(C(=O)O)cc1	-16%	x	4.2µM*	u	x	1%
O=C(OCC(COC(=O)c1cccnc1)(COC(=O)c1cccnc1)COC(=O)c1cccnc1)c1cccnc1	x	x	x	-1%	x	x
Cc1ccccc1CNC(=O)C1CCCN(c2nnc(C)c3c(C)n(-c4ccccc4)nc23)C1 (configuration not stated)	-5%	x	-13%	5%	79µM*	0%
COc1cccc(C2c3c(ncn(-c4ccccn4)c3=N)Oc3ccc4ccccc4c32)c1 (configuration not stated)	x	x	x	x	0%	x
CC(=O)NC(CC(=O)OCC(=O)c1ccc(NC(=O)CC(C)C)cc1)c1ccccc1 (configuration not stated)	u	x	u	-25%	45µM*	x
O=C(c1ccc(Cl)c(S(=O)(=O)N2CCCCCC2)c1)N1CCCCC1	-3%	x	54%	-6%	5%	-3%
O=c1[nH]c2ccc(S(=O)(=O)N3CCN(S(=O)(=O)c4ccc5c(c4)OCCO5)CC3)cc2[nH]c1=O	x	x	x	x	50µM*	x
CCOC(=O)C1=C(C)N=c2s/c(=C\c3ccc(OCC(=O)O)cc3)c(=O)n2C1c1ccccc1 (configuration not stated)	u	x	13%	5%	x	-5%
O=C(O)C(c1ccccc1)N1C(=O)/C(=C\c2ccc(-c3ccc(Br)cc3)o2)SC1=S (configuration not stated)	1%	x	u	u	x	32µM*
C/C(=N\NC(=O)c1cc2ccccc2cc1O)c1ccccn1	-1%	x	-9%	-9%	-4%	0%
COc1cc(/C=C2\SC(=S)N(NC(=O)c3cccnc3)C2=O)ccc1O	-10%	25µM*	u	25%	0%	-4%
CC(C)(C)OC(=O)C[C@H]1C/C=C\C[C@H](CC(=O)N[C@@H](CO)Cc2ccccc2)C(=O)N[C@H](C(C)(C)C)COC1=O	u	x	13µM*	-6%	0%	x
COc1cc(/C=C2\SC(=S)N(NC(=O)c3ccc(O)cc3)C2=O)ccc1O	-19%	x	-16%	3%	x	-13%
O=C(N/N=C/c1ccncc1)c1cc2c(ccc3ccccc32)o1	-10%	-15%	13%	3%	x	1%
O=C(Nc1nc2ccccc2[nH]1)c1ccc(F)cc1	-4%	-7%	-4%	-13%	11%	-3%
c1ccc(C(O[C@H]2CCCN(CCc3ccc4c(c3)OCO4)C2)c2ccccc2)cc1	x	x	-4%	x	x	x
SMILES	Tb PGK inh	RECQ1 inh	APE1 inh	GLS inhibitor	TDP1 inh	BLM helicase inh
CSC1=NC=C(C#N)C2=NC(c3c(Cl)cccc3Cl)NN12 (configuration not stated)	x	x	x	11µM*	x	x
CCC1=NN2C(=N)/C(=C\c3cccn3-c3ccc(Cl)cc3)C(=O)N=C2S1	0%	-3%	1%	20%	2%	-13%
CC1CCN(C(=O)c2ccc(S(=O)(=O)NCc3ccco3)cc2)CC1	4%	x	-12%[12.4 µM]	-1%	89µM*	1%
O=C(O)c1cccc(-c2ccc(/C=C3/SC(=Nc4ccccc4)N(Cc4cccnc4)C3=O)o2)c1	u	x	7.5µM*	129%	x	-17%
O=c1cc(O)c2ccc(O)cc2o1	-5%	i	15%	13%	-6%	0%
Cc1sc(NC(=O)c2ccco2)c(C(c2cccnc2)N2CCN(CCO)CC2)c1C (configuration not stated)	6%	i	-5%	9%	2%	-1%
COc1cccc(-n2c(C)cc(/C=C3/C(=N)N4C(=NC3=O)SN=C4S(C)(=O)=O)c2C)c1	-9%	-12%	18%	-10%	4%	-23%
CCC1(O)CC2CN(CCc3c([nH]c4ccccc34)[C@@](C(=O)OC)(c3cc4c(cc3OC)N(C)C3[C@]45CCN4CC=C[C@@](CC)([C@@H](OC(C)=O)[C@]3(O)C(=O)OC)[C@H]45)C2)C1 (some centres not stated)	x	14µM*	-1%	x	15%[56.1 µM]	x
O=C(Nc1cccc([N+](=O)[O-])c1)c1cc2ccccc2cc1O	-19%	-22%	28µM*	1%	3%	-27%
O=C(c1ccccc1)c1ccc2nc(-c3ccco3)c(-c3ccco3)nc2c1	-11%	u	u	u	-8%	14µM*
COc1ccc(N2Cc3cccc(C(=O)N4CCOCC4)c3C2=O)cc1	6%	-9%	-5%	-5%	2%	-1%
COc1cc(NS(=O)(=O)c2ccc(NC(=S)NC(=O)/C=C/c3ccco3)cc2)ncn1	20µM*	i	u	u	x	3%
Cc1ccc(NS(=O)(=O)c2ccc(-c3ccccc3)cc2)cc1C	x	x	x	x	-4%	x
COc1cc(CNc2ccc(N3CCN(C(C)=O)CC3)cc2)ccc1OCc1ccccc1	0%	-2%	-6%	13µM*	10%	-7%
O=C(NN1CCCC1)NS(=O)(=O)c1ccc(Cl)cc1	x	x	x	5%	x	x

High-throughput results deposited in PubChem by National Center for Advancing Translational Sciences (NCATS).
